Source: the supplement of paper PMC6897291

System: U-2932
Test: growth inhibition by drug alone (1 - RLU/untreated control) (fraction); higher = stronger inhibition
Conditions: 177Lu-lilotomab satetraxetan 0 ug/ml
Method: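 U-2932 ABC-DLBCL cells were pretreated or not for 18 h with 1 ug/ml 177Lu-lilotomab satetraxetan (600 MBq/mg), washed and seeded (3000 cells/well) on 384-well plates pre-printed with the Selleck Cambridge Cancer Compound library. Viability was read by RealTime-Glo luminescence on days 3-6 after seeding. Effect = 1 - RLU/mean RLU of the 48 untreated no-drug control wells per plate; Bliss score = (M-E)/(1-Fa), with E the expected Bliss-additive effect.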

SMILES | growth inhibition by drug alone (10 nM, time (day): 3) | growth inhibition by drug alone (10 nM, time (day): 4) | growth inhibition by drug alone (10 nM, time (day): 5) | growth inhibition by drug alone (10 nM, time (day): 6) | growth inhibition by drug alone (1000 nM, time (day): 3) | growth inhibition by drug alone (1000 nM, time (day): 4) | growth inhibition by drug alone (1000 nM, time (day): 5) | growth inhibition by drug alone (1000 nM, time (day): 6)
O=C(O)c1nn(Cc2ccc(Cl)cc2Cl)c2ccccc12 [Lonidamine] | 0.129 | 0.0861 | 0.00199 | -0.13 | 0.0943 | 0.0942 | -0.0767 | -0.0595
CC[C@@H](C(=O)[C@@H](C)[C@@H](O)[C@H](C)[C@@H]1O[C@@H]([C@@H](CC)C(=O)O)CC[C@@H]1C)[C@H]1O[C@]2(C=C[C@@H](O)[C@]3(CC[C@@](C)([C@H]4CC[C@](O)(CC)[C@H](C)O4)O3)O2)[C@H](C)C[C@@H]1C [Salinomycin (Procoxacin)] | 0.136 | 0.115 | 0.00536 | -0.0492 | 0.311 | 0.423 | 0.542 | 0.721
N[C@@H](Cc1ccc(N(CCCl)CCCl)cc1)C(=O)O [Melphalan] | 0.0288 | 0.0447 | -0.0175 | -0.0774 | -0.0212 | 0.00786 | -0.0265 | -0.169
Cn1cc(C2=C(c3cn(C4CCN(Cc5ccccn5)CC4)c4ccccc34)C(=O)NC2=O)c2ccccc21 | -0.0338 | -0.0583 | -0.0539 | 0.0229 | -0.144 | -0.131 | -0.13 | -0.0775
CN(C)CCN(C)CCc1ccc(Cl)c(Cl)c1 | -0.0253 | -0.0155 | 0.000169 | 0.0547 | -0.0569 | -0.0395 | -0.0761 | -0.214
